Laboratory results taken from PubChem BioAssay (EPA / NIEHS).
Inconclusive results are not listed. The source made the active and inactive calls. How the source made its calls: active means hit-call score of the fitted dose curve at least 0.9, where 1 is the maximum; inconclusive means response in the unintended direction; inactive means score below 0.9.

Each compound was assayed against Peroxisome proliferator-activated receptor gamma (Homo sapiens) (UniProt P37231) (assay: NVS_NR_hPPARg: NovaScreen (NVS) Nuclear Receptor Binding Assay for human Peroxisome Proliferator-activated Receptor gamma (PPARg) (AID 2283370)).
Method in brief: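 Fluorescence polarization readout of ligand binding to extracted human PPARg, measured at 2 h. Duplicate single-point screen at 25 uM, then concentration-series retesting; activity defined as signal loss versus DMSO.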

Peroxisome proliferator-activated receptor gamma (Homo sapiens), sequence (P37231 whole entry, looked up): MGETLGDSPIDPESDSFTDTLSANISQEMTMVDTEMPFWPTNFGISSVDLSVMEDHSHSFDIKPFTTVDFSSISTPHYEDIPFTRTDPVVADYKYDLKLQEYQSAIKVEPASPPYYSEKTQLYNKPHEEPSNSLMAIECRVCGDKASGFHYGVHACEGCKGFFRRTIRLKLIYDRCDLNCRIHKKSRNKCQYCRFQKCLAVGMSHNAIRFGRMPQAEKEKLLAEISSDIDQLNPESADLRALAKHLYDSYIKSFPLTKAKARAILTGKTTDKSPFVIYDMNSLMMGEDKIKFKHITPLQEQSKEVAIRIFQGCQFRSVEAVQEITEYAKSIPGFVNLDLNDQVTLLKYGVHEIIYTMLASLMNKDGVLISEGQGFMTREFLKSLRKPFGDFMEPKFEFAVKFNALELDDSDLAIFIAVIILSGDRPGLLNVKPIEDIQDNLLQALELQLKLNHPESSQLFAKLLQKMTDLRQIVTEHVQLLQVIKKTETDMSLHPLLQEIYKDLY

Row | SMILES | outcome | AC50
1 | COc1ccc(S(=O)(=O)N2C(=O)[C@@](c3ccccc3OC)(N3C[C@H](O)C[C@H]3C(=O)N(C)C)c3cc(Cl)ccc32)c(OC)c1 | inactive | 
2 | CCCCC(CC)COC(=O)CC(C(=O)OCC(CC)CCCC)S(=O)(=O)O (centres undefined) |  | 0.221 µM (active)
3 | C[C@]12C=CC(=O)C=C1CC[C@@H]1[C@@H]2C(=O)C[C@@]2(C)[C@H]1CC[C@]2(O)C(=O)CO | inactive | 
4 | CCCCCCCCCCCC(=O)OC | inactive | 
5 | CCCCCCCCCCC | inactive | 
6 | CCOc1ccc2c(c1)C(C)=CC(C)(C)N2 | inactive | 
7 | CC(C)c1ccc(C(=O)N=C(N)N)cc1S(C)(=O)=O | inactive | 
8 | Cc1cccc(C)c1O | inactive | 
9 | Cc1oc(-c2ccccc2)nc1CCOc1cccc2c1ccn2CCC(=O)O |  | 2.27 µM (active)
10 | Oc1ccc2ccccc2c1N=Nc1ccccc1 | inactive | 
11 | CC=Cc1ccc(O)c(OC)c1 | inactive | 

Each compound was assayed against human Serotonin Transporter (SERT), SLC6A4 (gene 6532) (UniProt P31645) (assay: NVS_TR_hSERT: NovaScreen (NVS) Transporter Assay for human Serotonin Transporter (SERT) (AID 2283372)).
Procedure: NVS_TR_hSERT is a biochemical, single-readout assay that uses extracted gene-proteins from Human platelet membranes in a tissue-based cell-free assay. Measurements were taken 1 hour after chemical dosing in a 96-well plate.NVS_TR_hSERT is one of one assay component(s) measured or calculated from the NVS_TR_hSERT assay. It is designed to make measurements of radioligand binding, a form of binding reporter, as detected with scintillation counting signals by Filter-based radiodetection technology.Data from the assay component NVS_TR_hSERT was analyzed into 1 assay endpoint. This assay endpoint, NVS_TR_hSERT, was analyzed in the positive analysis fitting direction relative to DMSO as the negative control and baseline of activity. Using a type of binding reporter, loss-of-signal activity can be used to understand changes in the binding as they relate to the gene SLC6A4. Furthermore, this assay endpoint can be referred to as a primary readout, because the performed assay has only produced 1 assay endpoint. To generalize the intended target to other relatable targets, this assay endpoint is annotated to the transporter intended target family, where the subfamily is neurotransmitter transporter.
Binding assays used specific radioligands (tritiated, iodinated) with non-radioactive competitive displacement ligands in agonist or antagonist protocols (as indicated) and various reference compounds and inhibitors to titrate specific binding to receptors and transporters. Most enzyme assays (CYPs, kinases, phosphatases, proteases, HDACs) used recombinant protein and specific substrates (fluorescence mostly, some colorimetric and radioactive) and inhibitors, followed by a biochemical separation of substrate and product. All assays for the biochemical HTS were initially run in duplicate at a single concentration (10 uM for CYP450 assays and 25 uM for all others). […] Each assay was run with positive and negative controls, and concurrent controls on every plate. The follow-up (secondary) screen tested active chemical-pairs in concentration series, as well as a few additional assays not tested in the primary screen, some selected negative inactives, and several cases re-run in the concentration series for confirmatory purposes.

human Serotonin Transporter (SERT), SLC6A4 (gene 6532), sequence (P31645 whole entry, looked up): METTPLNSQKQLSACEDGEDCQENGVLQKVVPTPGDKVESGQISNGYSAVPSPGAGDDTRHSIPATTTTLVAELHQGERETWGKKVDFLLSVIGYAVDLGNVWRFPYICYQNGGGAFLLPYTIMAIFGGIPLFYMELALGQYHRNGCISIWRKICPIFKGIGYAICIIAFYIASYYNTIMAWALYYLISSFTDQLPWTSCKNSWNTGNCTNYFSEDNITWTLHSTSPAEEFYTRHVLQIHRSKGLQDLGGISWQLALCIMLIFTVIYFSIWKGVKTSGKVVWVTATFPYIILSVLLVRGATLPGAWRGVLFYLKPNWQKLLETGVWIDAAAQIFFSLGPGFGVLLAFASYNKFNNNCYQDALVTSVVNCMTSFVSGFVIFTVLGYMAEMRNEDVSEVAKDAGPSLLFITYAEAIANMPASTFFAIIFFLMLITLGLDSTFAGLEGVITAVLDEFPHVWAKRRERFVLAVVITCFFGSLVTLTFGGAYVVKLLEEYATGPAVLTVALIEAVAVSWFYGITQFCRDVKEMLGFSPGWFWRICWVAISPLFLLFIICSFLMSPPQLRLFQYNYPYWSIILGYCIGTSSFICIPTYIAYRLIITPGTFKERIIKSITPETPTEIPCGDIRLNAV

Row | SMILES | AC50 | outcome
12 | CN1CCN(Cc2cc(-c3ccc4[nH]c(=O)oc4c3)co2)[C@@H](c2ccc(F)cc2)C1 | 3.37 µM (active) | 
13 | Cc1nc(-c2ccc3c(c2)CCN(CCC2CCC(NC(=O)/C=C/c4ccc(F)cc4)CC2)CC3)no1 (centres undefined) | 0.068 µM (active) | 
14 | CCOC(=O)CCC(=O)OCC |  | inactive

These compounds were tested against human Dopamine Transporter (DAT), SLC6A3 (gene 6531) (UniProt Q01959) (assay: NVS_TR_hDAT: NovaScreen (NVS) Transporter Assay for human Dopamine Transporter (DAT) (AID 2283374);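 further: activity means loss of bound radioligand signal relative to DMSO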).
Method in brief: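 Cell-free radioligand displacement binding at human DAT, 1 h after dosing, with filtration and scintillation counting. Primary screen in duplicate at 25 uM, actives then in concentration series. Loss of bound signal versus DMSO scored.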

human Dopamine Transporter (DAT), SLC6A3 (gene 6531), sequence (Q01959 whole entry, looked up): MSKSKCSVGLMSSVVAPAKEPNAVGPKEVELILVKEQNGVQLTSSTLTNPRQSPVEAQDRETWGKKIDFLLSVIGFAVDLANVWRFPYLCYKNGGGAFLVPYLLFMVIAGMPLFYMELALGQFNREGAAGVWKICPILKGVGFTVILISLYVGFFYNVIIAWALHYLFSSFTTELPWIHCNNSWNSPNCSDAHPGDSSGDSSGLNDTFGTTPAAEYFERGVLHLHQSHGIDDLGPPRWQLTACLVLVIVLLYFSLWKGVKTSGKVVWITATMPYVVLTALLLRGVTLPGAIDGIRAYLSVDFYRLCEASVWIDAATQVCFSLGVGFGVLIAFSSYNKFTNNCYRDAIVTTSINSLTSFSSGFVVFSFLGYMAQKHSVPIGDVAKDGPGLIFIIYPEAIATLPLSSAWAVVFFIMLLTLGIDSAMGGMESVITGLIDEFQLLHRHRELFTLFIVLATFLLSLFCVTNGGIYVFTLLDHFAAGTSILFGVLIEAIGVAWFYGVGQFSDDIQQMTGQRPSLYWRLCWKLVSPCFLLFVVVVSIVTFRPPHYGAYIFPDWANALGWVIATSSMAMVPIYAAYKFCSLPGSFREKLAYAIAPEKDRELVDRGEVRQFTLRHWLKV

Row | SMILES | AC50 | outcome
15 | CN1CCN(Cc2cc(-c3ccc4[nH]c(=O)oc4c3)co2)[C@@H](c2ccc(F)cc2)C1 | 1.99 µM (active) | 
16 | COc1ccc(S(=O)(=O)N2C(=O)[C@@](c3ccccc3OC)(N3C[C@H](O)C[C@H]3C(=O)N(C)C)c3cc(Cl)ccc32)c(OC)c1 |  | inactive
17 | CCCCC(CC)COC(=O)CC(C(=O)OCC(CC)CCCC)S(=O)(=O)O (centres undefined) | 8.14 µM (active) | 
18 | Oc1ccc2c(c1)OC[C@@H](N1CCC(O)(c3ccc(F)cc3)CC1)[C@H]2O | 12.5 µM (active) | 
19 | CCc1c(C(=O)NN2CCCCC2)nn(-c2ccc(Cl)cc2Cl)c1-c1ccc(Br)cc1 | 6.88 µM (active) | 
20 | Cc1c(C(=O)O)c(O)cc2c1C(=O)c1c(O)c([C@@H]3O[C@H](CO)[C@@H](O)[C@H](O)[C@H]3O)c(O)c(O)c1C2=O |  | inactive
21 | CC=Cc1ccc(O)c(OC)c1 | 8.8 µM (active) | 
22 | Nc1ccc(S(=O)(=O)c2ccc(N)cc2)cc1 | 3.85 µM (active) | 
23 | CCOC(=O)CCC(=O)OCC |  | inactive

Each compound was assayed against rat Serotonin Transporter (SERT), Slc6a4 (gene 25553) (UniProt P31652) (assay: NVS_TR_rSERT: NovaScreen (NVS) Transporter Assay for rat Serotonin Transporter (SERT) (AID 2283375)).
Method in brief: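 Radioligand binding with competitive displacement on rat forebrain membrane preparations, counted by filtration and scintillation after 1 h. Primary single-point duplicates at 25 uM; active chemicals followed up in concentration-response. DMSO served as baseline.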

rat Serotonin Transporter (SERT), Slc6a4 (gene 25553), sequence (P31652 whole entry, looked up): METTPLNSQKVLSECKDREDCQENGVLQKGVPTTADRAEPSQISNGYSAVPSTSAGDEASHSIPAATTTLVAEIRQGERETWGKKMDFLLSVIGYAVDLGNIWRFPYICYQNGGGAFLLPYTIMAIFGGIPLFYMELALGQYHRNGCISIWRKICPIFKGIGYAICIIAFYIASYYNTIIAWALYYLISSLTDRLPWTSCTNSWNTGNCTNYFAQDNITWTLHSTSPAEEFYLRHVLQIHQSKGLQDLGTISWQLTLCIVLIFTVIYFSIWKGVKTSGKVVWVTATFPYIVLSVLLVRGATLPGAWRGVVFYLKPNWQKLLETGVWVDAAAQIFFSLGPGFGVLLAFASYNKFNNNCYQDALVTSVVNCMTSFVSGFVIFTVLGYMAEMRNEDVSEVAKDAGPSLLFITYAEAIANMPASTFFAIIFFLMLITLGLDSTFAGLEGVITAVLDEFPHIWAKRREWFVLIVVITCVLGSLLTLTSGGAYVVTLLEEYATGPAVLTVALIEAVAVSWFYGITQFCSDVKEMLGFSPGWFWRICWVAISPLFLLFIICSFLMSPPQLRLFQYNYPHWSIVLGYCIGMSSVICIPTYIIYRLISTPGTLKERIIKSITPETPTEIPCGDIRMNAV

Row | SMILES | AC50 | outcome
24 | CN1CCN(Cc2cc(-c3ccc4[nH]c(=O)oc4c3)co2)[C@@H](c2ccc(F)cc2)C1 | 2.52 µM (active) | 
25 | Oc1ccc2c(c1)OC[C@@H](N1CCC(O)(c3ccc(F)cc3)CC1)[C@H]2O |  | inactive
26 | Cc1nc(-c2ccc3c(c2)CCN(CCC2CCC(NC(=O)/C=C/c4ccc(F)cc4)CC2)CC3)no1 (centres undefined) | 0.201 µM (active) | 
27 | Cc1c(C(=O)O)c(O)cc2c1C(=O)c1c(O)c([C@@H]3O[C@H](CO)[C@@H](O)[C@H](O)[C@H]3O)c(O)c(O)c1C2=O |  | inactive

What follows are compounds tested against human Norepinephrine Transporter (NET), SLC6A2 (gene 6530) (UniProt P23975) (assay: NVS_TR_hNET: NovaScreen (NVS) Transporter Assay for human Norepinephrine Transporter (NET) (AID 2283377);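 on AC50: displacement of radioligand from human NET seen as loss of scintillation signal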).
Method in brief: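 Cell-free radioligand binding using CHO-derived membrane protein expressing human NET, read by filter scintillation counting 1 h after dosing; loss of signal vs DMSO. Initial duplicate screen at 25 uM, actives retested in concentration series.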

human Norepinephrine Transporter (NET), SLC6A2 (gene 6530), sequence (P23975 whole entry, looked up): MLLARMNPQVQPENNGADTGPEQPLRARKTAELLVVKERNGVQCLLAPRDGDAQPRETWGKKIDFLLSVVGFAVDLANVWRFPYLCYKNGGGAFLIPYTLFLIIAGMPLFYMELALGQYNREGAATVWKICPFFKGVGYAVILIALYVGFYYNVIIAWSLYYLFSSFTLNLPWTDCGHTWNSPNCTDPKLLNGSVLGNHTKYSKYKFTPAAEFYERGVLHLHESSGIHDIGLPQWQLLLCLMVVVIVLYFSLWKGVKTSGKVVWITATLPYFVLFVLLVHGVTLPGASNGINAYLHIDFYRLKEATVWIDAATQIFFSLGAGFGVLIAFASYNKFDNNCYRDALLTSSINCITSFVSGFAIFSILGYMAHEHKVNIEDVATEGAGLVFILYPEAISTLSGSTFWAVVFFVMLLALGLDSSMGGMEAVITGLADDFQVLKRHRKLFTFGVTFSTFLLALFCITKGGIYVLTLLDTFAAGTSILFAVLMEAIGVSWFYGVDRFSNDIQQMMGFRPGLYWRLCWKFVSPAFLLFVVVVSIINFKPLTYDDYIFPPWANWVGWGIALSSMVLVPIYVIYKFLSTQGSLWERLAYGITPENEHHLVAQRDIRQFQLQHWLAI

Row | SMILES | AC50 | outcome
28 | CN1CCN(Cc2cc(-c3ccc4[nH]c(=O)oc4c3)co2)[C@@H](c2ccc(F)cc2)C1 | 12.7 µM (active) | 
29 | COc1ccc(S(=O)(=O)N2C(=O)[C@@](c3ccccc3OC)(N3C[C@H](O)C[C@H]3C(=O)N(C)C)c3cc(Cl)ccc32)c(OC)c1 | 41.6 µM (active) | 
30 | CCCCC(CC)COC(=O)CC(C(=O)OCC(CC)CCCC)S(=O)(=O)O (centres undefined) | 10.2 µM (active) | 
31 | Nc1nc(N)c2nc(CNc3ccc(C(=O)N[C@@H](CCC(=O)O)C(=O)O)cc3)cnc2n1 |  | inactive
32 | CCOc1ccc2c(c1)C(C)=CC(C)(C)N2 |  | inactive
33 | CC(C)(C)c1cc(O)c(C(C)(C)C)cc1O |  | inactive
34 | Nc1ccc(S(=O)(=O)c2ccc(N)cc2)cc1 |  | inactive

What follows are compounds tested against mouse Estrogen Receptor alpha (Era), Esr1 (gene 13982) (UniProt P19785) (assay: NVS_NR_mERa: NovaScreen (NVS) Nuclear Receptor Binding Assay for mouse Estrogen Receptor alpha (Era) (AID 2283378);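 further: hit means loss of bound radioligand signal relative to DMSO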).
Method in brief: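 Filter radiodetection of radioligand displacement from extracted receptor protein, measured 18 h post-dose. Single 25 uM concentration in duplicate initially, with concentration-series follow-up. Binding loss fitted relative to DMSO.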

mouse Estrogen Receptor alpha (Era), Esr1 (gene 13982), sequence (P19785 whole entry, looked up): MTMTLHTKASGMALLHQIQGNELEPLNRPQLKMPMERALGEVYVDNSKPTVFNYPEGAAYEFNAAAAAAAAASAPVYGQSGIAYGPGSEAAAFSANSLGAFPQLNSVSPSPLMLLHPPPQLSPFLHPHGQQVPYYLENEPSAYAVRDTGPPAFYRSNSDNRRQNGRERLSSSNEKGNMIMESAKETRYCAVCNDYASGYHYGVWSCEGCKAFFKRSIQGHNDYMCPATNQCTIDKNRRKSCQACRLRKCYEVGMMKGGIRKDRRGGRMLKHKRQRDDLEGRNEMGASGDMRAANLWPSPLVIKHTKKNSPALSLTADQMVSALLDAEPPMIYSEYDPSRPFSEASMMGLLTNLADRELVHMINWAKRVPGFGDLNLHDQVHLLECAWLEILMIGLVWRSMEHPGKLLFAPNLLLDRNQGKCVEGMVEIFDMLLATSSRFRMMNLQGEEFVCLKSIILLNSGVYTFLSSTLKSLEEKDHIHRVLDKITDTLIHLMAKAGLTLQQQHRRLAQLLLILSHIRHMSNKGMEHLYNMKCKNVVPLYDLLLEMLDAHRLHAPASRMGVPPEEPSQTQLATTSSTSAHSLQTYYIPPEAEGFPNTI

Row | SMILES | outcome | AC50
35 | CCCCCCC(=O)OCC | inactive | 
36 | CN1CCN(Cc2cc(-c3ccc4[nH]c(=O)oc4c3)co2)[C@@H](c2ccc(F)cc2)C1 |  | 5.79 µM (active)
37 | Cc1ccccc1Cl | inactive | 
38 | CC(C)(C)c1cc(O)c(C(C)(C)C)cc1O | inactive | 
39 | CCOC(=O)CCC(=O)OCC | inactive | 
